# Key:
# Assay in all cases: DAPPL (digital affinity profiling via proximity ligation, sequencing); 10 mM Tris-HCl pH 7.5, 50 mM NaCl, 1 mM DTT, 4% glycerol, room temperature, 30 min; GST-TFs on glutathione beads, 16-mer random dsDNA library, 0.1% formaldehyde crosslink after washing; high values mean tight binding
# Settings in all cases: protein: recombinant; tags: N-terminal GST; dsDNA, one strand shown
# FLI1 = molecular target: T1, FLI1 (Homo sapiens, UniProt Q01543 1-452)
# T1 sequence: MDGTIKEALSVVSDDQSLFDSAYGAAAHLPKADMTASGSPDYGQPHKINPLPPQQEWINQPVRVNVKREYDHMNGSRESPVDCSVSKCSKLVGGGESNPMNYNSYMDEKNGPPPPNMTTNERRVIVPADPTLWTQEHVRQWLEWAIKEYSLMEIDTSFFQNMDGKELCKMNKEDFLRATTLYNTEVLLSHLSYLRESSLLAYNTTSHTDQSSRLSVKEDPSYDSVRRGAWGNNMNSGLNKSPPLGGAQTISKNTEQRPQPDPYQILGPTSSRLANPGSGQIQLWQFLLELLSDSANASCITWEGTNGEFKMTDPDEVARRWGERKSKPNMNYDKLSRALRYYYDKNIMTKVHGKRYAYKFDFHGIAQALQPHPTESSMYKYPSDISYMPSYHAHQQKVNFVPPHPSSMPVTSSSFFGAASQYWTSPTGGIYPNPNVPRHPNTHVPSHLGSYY
# Summary of the method: (§1)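 Yeast served to express human transcription factors as GST fusions, which were then captured on glutathione beads and labelled with DNA barcodes. Pooled with a tag-only sample, they were incubated with 200 nmole of a 16-mer random double-stranded DNA library for 30 min at room temperature in Tris/NaCl/DTT/glycerol buffer, washed, crosslinked with 0.1% formaldehyde, ligated by proximity, amplified by PCR and sequenced. Dividing each hexamer's read frequency for a factor by its frequency for the tag-only sample gives the binding signal.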
# ELK1 = molecular target: T2, ELK1 (Homo sapiens, UniProt P19419 1-428)
# T2 sequence: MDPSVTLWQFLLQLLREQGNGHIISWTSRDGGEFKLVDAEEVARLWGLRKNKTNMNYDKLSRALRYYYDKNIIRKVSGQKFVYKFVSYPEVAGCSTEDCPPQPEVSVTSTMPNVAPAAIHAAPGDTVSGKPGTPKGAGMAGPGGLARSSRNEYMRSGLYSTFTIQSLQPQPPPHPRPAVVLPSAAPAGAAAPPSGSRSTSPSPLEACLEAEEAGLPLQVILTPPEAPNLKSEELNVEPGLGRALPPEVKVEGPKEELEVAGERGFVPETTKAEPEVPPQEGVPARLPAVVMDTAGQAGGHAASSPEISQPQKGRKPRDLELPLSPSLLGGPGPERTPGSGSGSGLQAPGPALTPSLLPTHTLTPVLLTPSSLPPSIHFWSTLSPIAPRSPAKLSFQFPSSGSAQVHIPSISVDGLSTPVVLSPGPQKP
# Summary of the method: as §1
# GABPA = molecular target: T3, GABPA (Homo sapiens, UniProt Q06546 1-454)
# T3 sequence: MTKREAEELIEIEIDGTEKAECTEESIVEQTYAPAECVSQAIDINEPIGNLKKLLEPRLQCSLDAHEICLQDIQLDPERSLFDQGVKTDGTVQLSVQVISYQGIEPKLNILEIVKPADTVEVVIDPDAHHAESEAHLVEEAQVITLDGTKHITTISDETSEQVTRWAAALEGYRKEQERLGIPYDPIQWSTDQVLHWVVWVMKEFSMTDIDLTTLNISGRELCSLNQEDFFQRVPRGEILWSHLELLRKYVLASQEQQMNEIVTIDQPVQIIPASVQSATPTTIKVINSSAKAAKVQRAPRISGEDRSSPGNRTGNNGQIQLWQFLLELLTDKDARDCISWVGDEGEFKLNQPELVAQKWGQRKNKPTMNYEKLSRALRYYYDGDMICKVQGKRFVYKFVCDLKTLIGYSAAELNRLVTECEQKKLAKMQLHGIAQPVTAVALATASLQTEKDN
# Summary of the method: as §1
# ERG = molecular target: T4, ERG (Homo sapiens, UniProt P11308 1-479)
# T4 sequence: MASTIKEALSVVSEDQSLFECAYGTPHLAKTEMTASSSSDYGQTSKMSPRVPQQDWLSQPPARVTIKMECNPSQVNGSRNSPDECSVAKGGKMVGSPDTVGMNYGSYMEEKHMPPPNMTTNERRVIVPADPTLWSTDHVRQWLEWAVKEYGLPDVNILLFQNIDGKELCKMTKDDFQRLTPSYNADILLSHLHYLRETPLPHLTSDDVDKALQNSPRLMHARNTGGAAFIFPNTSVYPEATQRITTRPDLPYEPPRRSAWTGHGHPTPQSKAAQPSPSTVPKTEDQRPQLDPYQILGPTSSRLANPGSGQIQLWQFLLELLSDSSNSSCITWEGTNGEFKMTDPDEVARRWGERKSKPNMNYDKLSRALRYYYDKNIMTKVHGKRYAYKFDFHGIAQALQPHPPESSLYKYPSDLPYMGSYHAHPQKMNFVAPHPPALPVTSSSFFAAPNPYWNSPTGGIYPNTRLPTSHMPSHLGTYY
# Summary of the method: as §1
# ELF1 = ELF1 (Homo sapiens, UniProt P32519 1-619)
# Summary of the method: as §1
# EHF = molecular target: T5, EHF (Homo sapiens, UniProt Q9NZC4 1-300)
# T5 sequence: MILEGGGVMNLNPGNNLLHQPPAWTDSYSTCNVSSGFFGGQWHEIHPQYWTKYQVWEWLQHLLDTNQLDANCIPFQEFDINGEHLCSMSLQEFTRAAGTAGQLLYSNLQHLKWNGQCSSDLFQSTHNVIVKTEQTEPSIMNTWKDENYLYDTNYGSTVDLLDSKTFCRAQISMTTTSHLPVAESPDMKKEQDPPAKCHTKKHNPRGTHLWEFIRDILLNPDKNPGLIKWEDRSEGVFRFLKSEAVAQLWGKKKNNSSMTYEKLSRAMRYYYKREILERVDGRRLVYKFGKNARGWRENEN
# Summary of the method: as §1
# SPIB = SPIB (Homo sapiens, UniProt Q01892 1-262)
# Summary of the method: as §1
# ELK3 = molecular target: T6, ELK3 (Homo sapiens, UniProt P41970 1-407)
# T6 sequence: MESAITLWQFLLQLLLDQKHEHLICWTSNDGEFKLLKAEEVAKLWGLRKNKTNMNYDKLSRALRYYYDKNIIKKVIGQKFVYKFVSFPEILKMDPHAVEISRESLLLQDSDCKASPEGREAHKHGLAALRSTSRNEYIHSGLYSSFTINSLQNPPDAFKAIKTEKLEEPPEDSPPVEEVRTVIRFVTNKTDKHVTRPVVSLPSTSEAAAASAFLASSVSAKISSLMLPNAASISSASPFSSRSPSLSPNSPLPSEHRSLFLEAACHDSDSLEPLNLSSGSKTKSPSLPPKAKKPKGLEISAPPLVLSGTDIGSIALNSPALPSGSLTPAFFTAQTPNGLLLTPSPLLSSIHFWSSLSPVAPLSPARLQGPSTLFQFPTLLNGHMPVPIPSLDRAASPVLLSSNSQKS
# Summary of the method: as §1
# SPIC = molecular target: T7, SPIC (Homo sapiens, UniProt Q8N5J4 1-248)
# T7 sequence: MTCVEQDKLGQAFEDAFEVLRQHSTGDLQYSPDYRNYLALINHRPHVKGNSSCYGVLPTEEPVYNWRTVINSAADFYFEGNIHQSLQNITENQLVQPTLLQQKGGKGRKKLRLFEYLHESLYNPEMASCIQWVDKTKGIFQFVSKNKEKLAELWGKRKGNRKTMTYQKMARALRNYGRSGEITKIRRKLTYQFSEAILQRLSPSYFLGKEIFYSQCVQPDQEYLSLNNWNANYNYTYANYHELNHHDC
# Summary of the method: as §1
# Sequence of ELF1 (P32519 whole entry): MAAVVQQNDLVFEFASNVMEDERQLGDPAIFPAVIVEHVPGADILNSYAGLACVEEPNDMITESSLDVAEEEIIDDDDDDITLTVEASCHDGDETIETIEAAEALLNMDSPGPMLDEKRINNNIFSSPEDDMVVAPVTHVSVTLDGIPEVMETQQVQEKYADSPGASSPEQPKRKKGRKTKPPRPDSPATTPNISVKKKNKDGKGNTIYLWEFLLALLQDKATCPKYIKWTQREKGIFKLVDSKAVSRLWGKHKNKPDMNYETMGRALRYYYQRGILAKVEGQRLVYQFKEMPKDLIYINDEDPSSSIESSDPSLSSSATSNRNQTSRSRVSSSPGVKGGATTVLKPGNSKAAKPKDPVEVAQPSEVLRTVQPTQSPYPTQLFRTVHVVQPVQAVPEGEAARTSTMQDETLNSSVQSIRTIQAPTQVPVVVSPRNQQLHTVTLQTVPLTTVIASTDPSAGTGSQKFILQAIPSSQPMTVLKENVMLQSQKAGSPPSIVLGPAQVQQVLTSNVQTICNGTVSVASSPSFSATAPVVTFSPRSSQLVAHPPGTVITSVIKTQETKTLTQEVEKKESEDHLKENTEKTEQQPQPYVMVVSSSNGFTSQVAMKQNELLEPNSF
# Sequence of SPIB (Q01892 whole entry): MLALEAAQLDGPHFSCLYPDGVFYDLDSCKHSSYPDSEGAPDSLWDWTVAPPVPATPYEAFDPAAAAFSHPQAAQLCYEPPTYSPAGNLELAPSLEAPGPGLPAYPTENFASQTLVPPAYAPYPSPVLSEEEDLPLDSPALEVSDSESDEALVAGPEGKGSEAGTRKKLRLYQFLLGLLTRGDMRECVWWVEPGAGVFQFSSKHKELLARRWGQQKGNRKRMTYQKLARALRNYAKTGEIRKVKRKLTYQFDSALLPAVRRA
sequence,measurement,setting,value
TACAGC,binding signal,FLI1,"1.06 fold enrichment (6-mer frequency, TF over GST control)"
same,binding signal,ELK1,"1.01 fold enrichment (6-mer frequency, TF over GST control)"
same,binding signal,GABPA,"1.07 fold enrichment (6-mer frequency, TF over GST control)"
same,binding signal,ERG,"1.06 fold enrichment (6-mer frequency, TF over GST control)"
same,binding signal,ELF1,"1.13 fold enrichment (6-mer frequency, TF over GST control)"
same,binding signal,EHF,"1.06 fold enrichment (6-mer frequency, TF over GST control)"
same,binding signal,SPIB,"1.04 fold enrichment (6-mer frequency, TF over GST control)"
same,binding signal,ELK3,"1.06 fold enrichment (6-mer frequency, TF over GST control)"
same,binding signal,SPIC,"1.02 fold enrichment (6-mer frequency, TF over GST control)"

# — paper PMC7862700, “An all-to-all approach to the identification of sequence-specific readers for epigenetic DNA modifications on cytosine”
